Screening results as filed in PubChem.
TDP1 cell noCPT: qHTS for Inhibitors of human tyrosyl-DNA phosphodiesterase 1 (TDP1): qHTS in cells in absence of CPT; 420,000 compounds, 15% hits; DT40 Tdp1-/- hTDP1 cells, no CPT, ATP luminescence, 48 h; Potency, µM (top dose mostly 46.2 µM), hits mostly inhibitors; further: nearly all actives have a fitted effect of over 55% in size
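Camptothecin absent (DMSO only). Human TDP1-complemented DT40 knockout cells, 400 cells/well, 37 °C for minimum 48 hr; ATP measured via CellTiter-Glo, 30 min dark incubation, luminescence.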
TDP1 block: qHTS Assay for Inhibitors of Tyrosyl-DNA Phosphodiesterase (TDP1); Tyrosyl-DNA phosphodiesterase 1 (Homo sapiens), Q9NUW8; recombinant TDP1, AlphaScreen DNA substrate cleavage; Potency, µM (series often up to 130 µM), actives largely listed as inhibitors; 350,000 compounds, 0.28% hits; further: nearly all actives have a fitted effect of over 40% in size
Target sequence (Q9NUW8 whole entry, looked up): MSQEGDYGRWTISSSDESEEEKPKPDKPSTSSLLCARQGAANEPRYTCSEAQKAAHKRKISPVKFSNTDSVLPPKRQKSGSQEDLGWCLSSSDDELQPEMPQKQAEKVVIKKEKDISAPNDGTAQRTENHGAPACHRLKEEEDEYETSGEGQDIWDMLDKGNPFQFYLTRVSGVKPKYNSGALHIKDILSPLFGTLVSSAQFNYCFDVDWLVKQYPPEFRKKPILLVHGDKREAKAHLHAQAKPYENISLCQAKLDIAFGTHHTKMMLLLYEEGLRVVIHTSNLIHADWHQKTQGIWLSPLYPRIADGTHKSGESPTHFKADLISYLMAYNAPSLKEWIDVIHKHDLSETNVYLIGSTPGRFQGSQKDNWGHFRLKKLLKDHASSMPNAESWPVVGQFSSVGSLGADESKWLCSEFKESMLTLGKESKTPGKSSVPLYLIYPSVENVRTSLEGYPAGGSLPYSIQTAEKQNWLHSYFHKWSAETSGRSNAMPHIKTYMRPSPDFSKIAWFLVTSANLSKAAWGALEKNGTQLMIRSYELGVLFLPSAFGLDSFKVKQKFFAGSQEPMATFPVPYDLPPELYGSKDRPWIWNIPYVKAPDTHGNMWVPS
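Compounds were preincubated with Tdp1 (1 nM final) for 15 min at room temperature before substrate (15 nM final) started a 5 min reaction; beads (10 ug/ml final) were then added for 10 min before AlphaScreen detection.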
ClpP mod: qHTS Assay for Activators of ClpP; 340,000 compounds, 1.9% hits; purified B. subtilis ClpP, FRET peptide cleavage, 20 min; Potency, µM (titrated, usually from 57.5 µM); ATP-dependent Clp protease proteolytic subunit (Bacillus subtilis (strain 168)), P80244; active means well fitted falling curve with a large enough effect; inconclusive means small, poorly fitted or top-dose-only effect; inactive means no such curve, though single readings can be large or run the other way; further: the source files actives as falling curves though it sought activators and does not explain the sign; nearly all actives have a fitted effect of over 65% in size
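FRET quenching reversal measured ClpP activation: 10 microg/mL B. subtilis ClpP at pH 8 with the FRET-FV decapeptide, read at 430 nm after 320 nm excitation. The 20-min minus 0-min signal was scaled between DMSO/no-enzyme wells and ADEP (5.8 microM final).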
TDP1 cell CPT: qHTS for Inhibitors of human tyrosyl-DNA phosphodiesterase 1 (TDP1): qHTS in cells in presence of CPT; Potency, µM (highest dose often 46.2 µM), most hits filed as inhibitors; 420,000 compounds, 12% hits; chicken DT40 Tdp1-/-;hTDP1 cells + 20 nM CPT, ATP luminescence, 48 h; AID 686979, 2013; further: nearly all actives have a fitted effect of over 55% in size
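Chicken DT40 Tdp1-/- cells stably complemented with human TDP1 were seeded at 400 cells/well in medium containing 20 nM camptothecin, exposed to pin-transferred compounds, and grown at 37 °C for at least 48 hr. Viability was read as ATP luminescence.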
Large screens that a line does not name were inactive; ! = not confirmed by another sample. Sampled rows, rich in hits. Any-hit rate of the full collection: about 17%. Unless noted, the call rests on the fitted dose curve; in most records, active means well fitted curve in the direction sought with a large enough effect; inconclusive means small, poorly fitted or top-dose-only effect, or another doubt; inactive means no such curve, though single readings can be large; an effect the other way counts as inactive or inconclusive.

CCCCCn1c(N2CCC(Cc3ccccc3)CC2)nc2c1c(=O)[nH]c(=O)n2C	TDP1 cell noCPT inconclusive, TDP1 cell CPT 7.3µM (no result: TDP1 block)
COc1coc(C(O)C[N+](=O)[O-])cc1=O (stereo not given)	TDP1 cell noCPT inconclusive, TDP1 cell CPT 29.1µM (no result: ClpP mod)
O=C(O)c1ccc(NC(=S)NC(=O)c2ccc(-c3ccc(Br)cc3)o2)cc1	TDP1 block 14µM
COc1ccc(CCNS(=O)(=O)c2ccc3c(c2)CC(C)N3C(=O)C2CCC2)cc1OC (stereo not given)	TDP1 cell noCPT 13µM, TDP1 cell CPT inconclusive
CNC(=S)NCCCCc1cnc[nH]1	none (no result: TDP1 cell noCPT, ClpP mod, TDP1 cell CPT)
COc1ccc(-c2oc(NC(=O)CCl)c(C#N)c2-c2ccc(OC)cc2)cc1	TDP1 cell noCPT 5.17µM, TDP1 cell CPT 6.51µM
CCc1nc2ccc(C(=O)NCCCn3ccnc3)cn2c1N(C)CCCc1ccccc1	TDP1 cell noCPT inconclusive, ClpP mod inconclusive, TDP1 cell CPT 18µM (no result: TDP1 block)
CCN(CC)S(=O)(=O)c1ccc2[nH]cc(C(=O)NCCC3=CCCCC3)c(=O)c2c1	TDP1 cell noCPT 18µM, TDP1 cell CPT 10µM
CC(C)(C)OC(=O)N1CCN(C(=O)c2nc[nH]c2C(=O)N2CCN(c3ccccc3)CC2)CC1	none
O=C(C[n+]1ccccc1)Nc1cc(C(F)(F)F)ccc1Cl	none
O=C(C1CCN(S(=O)(=O)N2CCC3(CC2)OCCO3)CC1)N1CCc2ccccc2C1	TDP1 cell noCPT 16µM, TDP1 cell CPT inconclusive
COc1ccccc1C(=O)Nc1ccc(Cc2ccncc2)cc1	TDP1 cell noCPT 21µM, TDP1 cell CPT inconclusive
O=C(/C=C/c1cccc(O)c1)c1cccnc1	TDP1 cell noCPT 23µM, TDP1 cell CPT 8.2µM (no result: ClpP mod)
CN(C)c1ccc(NC(=S)NC23CC4CC(CC(C4)C2)C3)cc1	TDP1 cell noCPT inconclusive, TDP1 cell CPT 29.1µM (no result: ClpP mod)
Brc1cccc(CN2CCCCCC2)c1	none (no result: TDP1 block)
O=C1CCCC2[C@@H]3CCC[N@+]4([O-])CCC[C@H](CN12)C34 (stereo not given in full)	none (no result: ClpP mod)
CCOC(=O)c1cc(-c2ccc(F)cc2)n(CCC(=O)Nc2cc(OC)cc(OC)c2)c1C	TDP1 cell noCPT 16µM, TDP1 cell CPT 15µM
C=CCOc1ccccc1C1C2=C(CC(C)(C)CC2=O)Nc2c1c(=O)n(C)c(=O)n2C (stereo not given)	ClpP mod 28µM
CC(C)CCCCCCNC(=S)Nc1ccc(S(=O)(=O)N2CCOCC2)cc1	TDP1 cell noCPT 13µM, TDP1 cell CPT 16.4µM
CCOC(=O)c1ccc(N2CCN(c3cc(C)ccc3C)CC2)c(NC(=O)Nc2ccc(Cl)cc2)c1	TDP1 cell noCPT 4.6µM, ClpP mod inconclusive, TDP1 cell CPT 4.6µM
COc1ccc(/C=C/C(=O)NC(=S)NNC(=O)c2c(-c3ccccc3)noc2C)cc1	TDP1 cell noCPT 25.9µM, TDP1 cell CPT inconclusive
CCC1CN(C(=O)N2CCC(C(=O)Nc3ccccc3F)CC2)c2ccccc2O1 (stereo not given)	TDP1 cell noCPT 23µM!, TDP1 cell CPT inconclusive
Cc1ccc(Nc2ccc(C(=O)O)cc2N)cc1	none
Cc1ccccc1-c1noc(N)c1C#N	TDP1 cell noCPT inconclusive, TDP1 cell CPT 25.9µM
Cc1ccc(C)c(NC(=O)CSc2nc(-c3ccccc3)cc(=O)[nH]2)c1	none
CCc1ccc(CNc2ccc3c(c2)ncn3C)cc1	TDP1 cell noCPT inconclusive, ClpP mod 28.2µM, TDP1 cell CPT inconclusive
COc1ccc(NC(=O)c2ccc3c(c2)CCN3S(=O)(=O)c2ccccc2)c(OC)c1	TDP1 cell noCPT inconclusive, TDP1 cell CPT inconclusive
Cc1ccc2nc(-c3cc(-c4ccccc4)no3)cn2c1	none (no result: TDP1 block, ClpP mod)
CCN(CC)S(=O)(=O)c1ccc(C)c(C(=O)Oc2cccc(-c3cnc4ccccc4n3)c2)c1	TDP1 cell noCPT 21µM, TDP1 cell CPT inconclusive (no result: ClpP mod)
CC#CC(C)C(OCOC)C(CC(C)Cc1cc(Br)cc(OCc2ccccc2)c1OC)OC (stereo not given)	none (no result: TDP1 cell noCPT, ClpP mod, TDP1 cell CPT)
CC(=O)NCCNc1nc2cc(-c3ccsc3)sc2c(=O)n1C	none (no result: TDP1 block)
Nc1ccc(/C=C/c2cccc3cccnc23)cc1	TDP1 cell noCPT inconclusive, TDP1 cell CPT inconclusive (no result: TDP1 block)
COc1ccc(C(=O)Nc2ccnn2C2CCN(C(=O)c3cnsn3)CC2)cc1	none
Cc1ccc(NC(=O)c2ccc(CN3C(=O)CCn4nc(C)cc43)cc2)c(Cl)c1	TDP1 cell noCPT inconclusive, TDP1 cell CPT inconclusive
CC1(c2ccc([N+](=O)[O-])cc2)NC(=O)N(CC(=O)Nc2ccc(N3CCCCC3)cc2)C1=O (stereo not given)	TDP1 cell noCPT 18µM, TDP1 cell CPT inconclusive (no result: TDP1 block)
CC(C)C(C(=O)Nc1ccncc1)c1ccc(Cl)cc1 (stereo not given)	TDP1 cell noCPT 16µM, TDP1 cell CPT inconclusive
CC(=O)Cn1nnc2sc3c(c2c1=O)CCC(C(C)(C)C)C3 (stereo not given)	TDP1 cell noCPT inconclusive, TDP1 cell CPT inconclusive (no result: ClpP mod)
O=C(CCS(=O)(=O)c1cc(Br)cc2c1N(C(=O)C1CC1)CC2)N1CCN(c2cccc(C(F)(F)F)c2)CC1	TDP1 cell noCPT 18µM, TDP1 cell CPT 16µM
COc1ccc2[nH]c3c(c2c1)CCN1C(=O)N([C@@H](C)C(=O)NCc2ccc(C)cc2)C(=O)[C@]31C	TDP1 cell noCPT inconclusive (no result: TDP1 block)
COc1ccc(S(=O)(=O)N(C)C[C@H]2OCCCC[C@@H](C)Oc3ccc(NC(=O)CCC(F)(F)F)cc3C(=O)N([C@H](C)CO)C[C@@H]2C)cc1	none (no result: TDP1 block)
COc1cc2c(c(OC)c1OC)-c1c(cc3c(c1O)OCO3)C[C@@H](C)[C@@H](C)C2	TDP1 cell noCPT inconclusive, TDP1 cell CPT 23µM
O=C(NNc1c2ccccc2nc2ccccc12)c1ccc(Cl)cc1	TDP1 cell noCPT 12µM, TDP1 cell CPT inconclusive (no result: TDP1 block, ClpP mod)
COC(=O)CN1C(=O)CSc2ccc(S(=O)(=O)Nc3ccc(C)c(Cl)c3)cc21	TDP1 cell noCPT inconclusive, TDP1 cell CPT inconclusive
CCc1ccc(NC(=O)CSc2nc3c(sc4ccccc43)c(=O)n2CCN(CC)CC)cc1	TDP1 cell noCPT 9.2µM, TDP1 cell CPT 14.6µM
COc1ccc(N)c2c1C(=O)c1ccccc1C2=O	TDP1 cell noCPT inconclusive, TDP1 cell CPT inconclusive
CCc1nc(N2CCN(C(=O)CCCl)CC2)c2c3c(sc2n1)CCCC3	TDP1 cell noCPT inconclusive, TDP1 cell CPT inconclusive (no result: TDP1 block)
Cc1ccc(OCc2nnc(SC(C)C(=O)O)n2-c2ccccc2)cc1 (stereo not given)	none (no result: TDP1 block, ClpP mod)
C=CCOc1cccc(/C=C2\C(=O)N(Cc3ccc(C)cc3)C(C)=C2C(=O)OC)c1	TDP1 cell noCPT 23µM, TDP1 cell CPT inconclusive (no result: ClpP mod)
COC(=O)/C=C\c1cc(O)ccc1O	TDP1 cell noCPT 0.6µM, TDP1 cell CPT 0.6µM (no result: ClpP mod)
CCC(Cc1ccccc1)NC(=O)C1=C(C)C(=O)OC12CCC(C)CC2 (stereo not given)	TDP1 cell noCPT inconclusive (no result: ClpP mod)
COC(=O)c1c(SCC(=O)Nc2cccc(C(F)(F)F)c2)[nH]c2ccccc2c1=O	TDP1 cell noCPT 5.8µM, TDP1 cell CPT 5.8µM
O=C(c1ccccc1)N1N=C(c2ccccc2)CC1c1cccs1 (stereo not given)	TDP1 cell noCPT inconclusive (no result: TDP1 block, ClpP mod)
C=CCn1c(C)cc(C(=O)Cn2c(C(C)O)nc3ccccc32)c1C (stereo not given)	TDP1 cell noCPT 9.2µM, TDP1 cell CPT 20.6µM
